Drawing on ChEMBL document CHEMBL2218924, “A broad activity screen in support of a chemogenomic map for kinase signalling research and drug discovery” (Biochem J, 2013), this text covers residual activity for one compound.

In test [1] the target is T1, Serine/threonine-protein kinase TBK1 (Homo sapiens) (UniProt Q9UHD2).
T1 sequence (whole entry): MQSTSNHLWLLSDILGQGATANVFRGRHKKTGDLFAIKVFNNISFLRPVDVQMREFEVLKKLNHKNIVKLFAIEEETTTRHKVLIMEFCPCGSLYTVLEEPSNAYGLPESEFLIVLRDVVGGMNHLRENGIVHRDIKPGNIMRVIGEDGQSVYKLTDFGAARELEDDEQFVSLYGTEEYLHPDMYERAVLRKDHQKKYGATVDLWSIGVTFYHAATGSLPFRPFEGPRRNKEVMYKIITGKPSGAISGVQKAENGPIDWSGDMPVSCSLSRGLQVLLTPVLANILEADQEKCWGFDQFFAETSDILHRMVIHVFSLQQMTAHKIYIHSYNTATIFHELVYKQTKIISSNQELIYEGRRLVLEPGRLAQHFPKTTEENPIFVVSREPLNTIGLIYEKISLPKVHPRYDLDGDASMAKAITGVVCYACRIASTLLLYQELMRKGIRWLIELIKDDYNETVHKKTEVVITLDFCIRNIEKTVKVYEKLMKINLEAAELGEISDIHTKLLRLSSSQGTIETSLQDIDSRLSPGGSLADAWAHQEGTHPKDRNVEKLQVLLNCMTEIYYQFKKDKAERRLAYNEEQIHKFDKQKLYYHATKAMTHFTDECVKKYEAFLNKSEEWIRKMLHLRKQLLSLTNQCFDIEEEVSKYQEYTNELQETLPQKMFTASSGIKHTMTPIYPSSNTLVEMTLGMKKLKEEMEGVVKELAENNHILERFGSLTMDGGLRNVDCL
As to conditions: at 10 µM.

Test [2] addresses T2, TGF-beta receptor type-1 (Homo sapiens) (UniProt P36897).
T2 sequence (whole entry): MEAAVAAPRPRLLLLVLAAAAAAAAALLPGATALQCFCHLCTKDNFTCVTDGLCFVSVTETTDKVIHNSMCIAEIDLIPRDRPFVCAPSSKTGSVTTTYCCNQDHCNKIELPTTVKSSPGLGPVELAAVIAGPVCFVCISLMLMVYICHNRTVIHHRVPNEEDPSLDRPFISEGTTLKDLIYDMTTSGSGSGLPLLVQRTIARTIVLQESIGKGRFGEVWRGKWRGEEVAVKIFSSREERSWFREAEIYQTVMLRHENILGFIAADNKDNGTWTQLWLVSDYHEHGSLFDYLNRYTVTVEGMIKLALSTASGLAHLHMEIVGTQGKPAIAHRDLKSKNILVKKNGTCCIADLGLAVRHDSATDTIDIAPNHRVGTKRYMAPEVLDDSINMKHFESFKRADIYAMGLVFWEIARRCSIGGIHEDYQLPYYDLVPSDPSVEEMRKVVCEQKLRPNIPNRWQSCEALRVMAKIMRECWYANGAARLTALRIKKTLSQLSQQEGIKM
As to conditions: at 1 µM.

Test [3] addresses T2, TGF-beta receptor type-1 (Homo sapiens). As to conditions: at 10 µM.
Test [4] concerns the target Insulin-like growth factor 1 receptor (Homo sapiens) (UniProt P08069). As to conditions: at 1 µM.
The target is the same in test [5]. Conditions: at 10 µM.
Test [6] addresses T3, Inhibitor of nuclear factor kappa-B kinase subunit alpha (Homo sapiens) (UniProt O15111).
T3 sequence (whole entry): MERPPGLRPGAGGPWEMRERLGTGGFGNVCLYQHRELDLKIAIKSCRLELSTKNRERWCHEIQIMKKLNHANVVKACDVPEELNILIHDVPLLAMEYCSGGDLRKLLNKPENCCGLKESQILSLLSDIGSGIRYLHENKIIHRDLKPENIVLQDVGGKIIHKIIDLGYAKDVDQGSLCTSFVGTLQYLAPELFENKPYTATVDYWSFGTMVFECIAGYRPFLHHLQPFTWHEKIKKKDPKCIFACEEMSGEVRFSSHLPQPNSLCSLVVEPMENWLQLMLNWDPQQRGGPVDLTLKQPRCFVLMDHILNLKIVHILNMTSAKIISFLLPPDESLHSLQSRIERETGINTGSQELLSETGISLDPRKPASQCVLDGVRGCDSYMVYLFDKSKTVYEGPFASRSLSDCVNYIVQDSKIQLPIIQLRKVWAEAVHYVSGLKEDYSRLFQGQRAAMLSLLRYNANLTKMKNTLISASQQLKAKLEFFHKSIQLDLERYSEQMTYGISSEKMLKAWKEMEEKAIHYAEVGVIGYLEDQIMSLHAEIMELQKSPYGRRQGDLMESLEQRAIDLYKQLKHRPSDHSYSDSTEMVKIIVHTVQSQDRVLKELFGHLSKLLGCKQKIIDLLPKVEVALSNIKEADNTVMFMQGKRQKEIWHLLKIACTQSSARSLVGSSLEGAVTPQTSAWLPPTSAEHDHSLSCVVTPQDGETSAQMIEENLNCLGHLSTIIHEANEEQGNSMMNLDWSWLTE
As to conditions: at 1 µM.

Test [7] deals with T3, Inhibitor of nuclear factor kappa-B kinase subunit alpha (Homo sapiens). As to conditions: at 10 µM.
In test [8] the target is T4, Inhibitor of nuclear factor kappa-B kinase subunit beta (Homo sapiens) (UniProt O14920).
T4 sequence (whole entry): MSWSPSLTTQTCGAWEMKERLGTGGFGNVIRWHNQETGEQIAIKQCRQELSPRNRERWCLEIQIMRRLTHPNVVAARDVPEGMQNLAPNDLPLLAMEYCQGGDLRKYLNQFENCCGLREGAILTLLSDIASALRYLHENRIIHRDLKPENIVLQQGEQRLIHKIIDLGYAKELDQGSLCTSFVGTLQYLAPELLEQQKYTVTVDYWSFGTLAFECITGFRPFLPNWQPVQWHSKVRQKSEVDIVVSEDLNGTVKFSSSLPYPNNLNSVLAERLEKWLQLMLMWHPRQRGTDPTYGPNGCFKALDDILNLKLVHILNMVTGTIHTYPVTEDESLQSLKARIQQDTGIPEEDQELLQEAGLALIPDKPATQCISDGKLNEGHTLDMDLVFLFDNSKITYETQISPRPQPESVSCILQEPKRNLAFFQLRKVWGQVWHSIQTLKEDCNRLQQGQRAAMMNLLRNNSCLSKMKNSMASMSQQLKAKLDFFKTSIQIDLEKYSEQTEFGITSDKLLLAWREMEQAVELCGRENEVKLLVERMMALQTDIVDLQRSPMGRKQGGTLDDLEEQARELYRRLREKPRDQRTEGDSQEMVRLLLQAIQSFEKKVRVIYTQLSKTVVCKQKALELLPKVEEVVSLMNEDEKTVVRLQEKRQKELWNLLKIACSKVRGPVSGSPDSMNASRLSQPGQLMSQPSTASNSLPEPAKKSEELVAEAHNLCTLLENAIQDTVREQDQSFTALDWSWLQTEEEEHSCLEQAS
As to conditions: at 1 µM.

Test [9] addresses T4, Inhibitor of nuclear factor kappa-B kinase subunit beta (Homo sapiens). Conditions: at 10 µM.
For test [10], the target named is Insulin receptor (Homo sapiens) (UniProt P06213). As to conditions: at 1 µM.
Chain of Insulin receptor (Homo sapiens) (P06213 28-758 limits assumed): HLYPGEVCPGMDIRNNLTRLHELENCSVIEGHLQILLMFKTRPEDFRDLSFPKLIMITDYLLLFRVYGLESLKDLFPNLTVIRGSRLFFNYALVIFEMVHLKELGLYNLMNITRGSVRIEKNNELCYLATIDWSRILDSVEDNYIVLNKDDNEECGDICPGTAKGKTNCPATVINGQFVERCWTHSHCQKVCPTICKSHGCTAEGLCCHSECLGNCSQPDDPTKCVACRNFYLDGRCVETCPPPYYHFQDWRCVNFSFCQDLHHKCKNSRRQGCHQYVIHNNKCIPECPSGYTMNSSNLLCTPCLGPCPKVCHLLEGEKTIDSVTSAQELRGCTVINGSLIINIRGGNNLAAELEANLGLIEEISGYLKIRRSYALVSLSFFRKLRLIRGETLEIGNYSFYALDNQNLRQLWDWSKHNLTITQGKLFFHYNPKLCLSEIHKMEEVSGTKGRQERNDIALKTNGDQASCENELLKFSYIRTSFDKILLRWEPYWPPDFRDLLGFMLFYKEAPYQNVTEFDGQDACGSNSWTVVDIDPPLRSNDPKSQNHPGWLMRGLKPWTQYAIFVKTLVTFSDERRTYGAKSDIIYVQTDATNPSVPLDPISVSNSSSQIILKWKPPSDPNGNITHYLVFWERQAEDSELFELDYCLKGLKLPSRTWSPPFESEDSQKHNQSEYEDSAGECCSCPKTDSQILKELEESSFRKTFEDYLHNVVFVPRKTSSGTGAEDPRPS
Chain of Insulin receptor (Homo sapiens) (P06213 763-1382 limits assumed): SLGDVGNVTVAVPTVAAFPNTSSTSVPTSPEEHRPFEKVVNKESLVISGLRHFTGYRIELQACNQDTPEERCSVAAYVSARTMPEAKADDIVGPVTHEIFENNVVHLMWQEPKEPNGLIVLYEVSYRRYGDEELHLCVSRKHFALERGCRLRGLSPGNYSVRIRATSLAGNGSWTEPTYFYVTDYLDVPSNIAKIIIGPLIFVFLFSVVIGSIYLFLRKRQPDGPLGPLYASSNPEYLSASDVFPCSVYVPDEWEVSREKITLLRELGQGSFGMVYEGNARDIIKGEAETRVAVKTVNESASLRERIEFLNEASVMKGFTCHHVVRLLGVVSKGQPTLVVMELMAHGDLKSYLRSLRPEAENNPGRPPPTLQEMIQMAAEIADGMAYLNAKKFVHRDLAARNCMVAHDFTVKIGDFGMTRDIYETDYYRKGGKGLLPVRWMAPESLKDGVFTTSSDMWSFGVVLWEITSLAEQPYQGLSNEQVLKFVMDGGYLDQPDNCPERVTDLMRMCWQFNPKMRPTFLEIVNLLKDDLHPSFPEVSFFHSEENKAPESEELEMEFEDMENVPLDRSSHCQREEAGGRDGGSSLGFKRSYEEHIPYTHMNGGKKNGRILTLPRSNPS

In general, residual activity refers to the signal under treatment as a percentage of the control signal.

Chain of Insulin-like growth factor 1 receptor (Homo sapiens) (P08069 31-736 limits assumed): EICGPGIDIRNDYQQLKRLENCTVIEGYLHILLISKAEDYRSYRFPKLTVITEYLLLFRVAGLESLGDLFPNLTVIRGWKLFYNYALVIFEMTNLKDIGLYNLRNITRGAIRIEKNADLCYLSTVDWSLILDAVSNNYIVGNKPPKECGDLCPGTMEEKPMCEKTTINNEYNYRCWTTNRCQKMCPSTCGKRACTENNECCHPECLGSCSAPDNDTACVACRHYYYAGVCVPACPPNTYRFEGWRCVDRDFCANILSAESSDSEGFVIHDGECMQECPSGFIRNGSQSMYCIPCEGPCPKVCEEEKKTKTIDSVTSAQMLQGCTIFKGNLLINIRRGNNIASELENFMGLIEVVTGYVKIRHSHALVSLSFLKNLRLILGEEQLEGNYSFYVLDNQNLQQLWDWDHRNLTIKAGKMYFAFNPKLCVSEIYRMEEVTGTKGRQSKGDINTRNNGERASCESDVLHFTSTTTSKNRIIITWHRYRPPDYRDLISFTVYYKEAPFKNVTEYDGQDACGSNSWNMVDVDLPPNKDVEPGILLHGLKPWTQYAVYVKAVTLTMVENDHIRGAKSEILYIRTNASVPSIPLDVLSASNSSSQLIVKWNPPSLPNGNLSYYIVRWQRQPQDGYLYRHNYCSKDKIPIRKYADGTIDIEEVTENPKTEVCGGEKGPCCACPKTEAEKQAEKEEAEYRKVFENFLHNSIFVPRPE
Chain of Insulin-like growth factor 1 receptor (Homo sapiens) (P08069 741-1367 limits assumed): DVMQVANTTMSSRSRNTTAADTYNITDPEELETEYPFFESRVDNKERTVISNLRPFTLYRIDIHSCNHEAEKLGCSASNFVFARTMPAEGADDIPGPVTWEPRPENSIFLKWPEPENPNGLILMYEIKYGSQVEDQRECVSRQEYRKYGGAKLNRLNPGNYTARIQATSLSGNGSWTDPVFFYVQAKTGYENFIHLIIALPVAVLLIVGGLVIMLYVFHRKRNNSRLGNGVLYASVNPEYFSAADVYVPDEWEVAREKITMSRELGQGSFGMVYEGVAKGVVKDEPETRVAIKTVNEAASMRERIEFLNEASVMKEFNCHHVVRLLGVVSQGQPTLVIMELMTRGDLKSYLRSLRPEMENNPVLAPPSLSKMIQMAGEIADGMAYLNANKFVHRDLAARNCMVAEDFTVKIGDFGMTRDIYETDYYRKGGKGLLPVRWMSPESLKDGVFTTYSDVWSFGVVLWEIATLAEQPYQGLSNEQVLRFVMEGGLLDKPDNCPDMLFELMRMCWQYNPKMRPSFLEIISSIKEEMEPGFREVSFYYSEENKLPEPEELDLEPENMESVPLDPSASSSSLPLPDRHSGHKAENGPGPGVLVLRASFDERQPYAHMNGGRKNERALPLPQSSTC

In the case of `COc1cc2ncnc(Nc3ccc(O)c(Br)c3)c2cc1OC`, the residual activity turned out to be 15% in test [1]; 79% in test [2]; 71% in test [3]; 87% in test [4]; 81% in test [5]; 97% in [6]. Besides, the residual activity was found to be 72% in test [7], 97% in test [8], 82% in [9] and 114% in test [10].
